The record followed here is PubChem BioAssay AID2315 (National Center for Advancing Translational Sciences (NCATS), 2010).

The campaign covered roughly 290,000 compounds. About 27,000 (9.3%) were called active. No stated cut-off is given here; in the data, active means inhibition mostly above about 28% (no sharp cut-off); inactive means mostly below about 43%. The full list was thinned out, with actives kept by preference.

The nature of the test: A qHTS for Small Molecule Inhibitors of Shiga Toxin. Further: 0% is about no effect. The note with it: Vero cells, Shiga toxin protein synthesis inhibition reporter; at 38.7 µM, hits give high values.
By inhibition is commonly meant the drop in the measured response relative to a control, in per cent. Take `Cc1ncc(CC(=O)n2cc(C(=O)c3cc(Cl)ccc3O)cn2)s1`: the inhibition is 8.82% (inactive). Next, `CCOCCCNC(=S)Nc1ccc2nc(N3CCN(CC)CC3)cc(C)c2c1`: 4.52% (inactive); `O=C(NNC(=O)c1ccc(Cl)cc1Cl)c1cccs1`: 74.9% (active); `CCCC(C)c1nnc(NC(=O)C2CC(=O)N(c3ccc(OCC)cc3)C2)s1` (configuration not stated): -3.18% (inactive). Next, `Cc1cc(=O)n2nc(N3CCCC(C(=O)NCc4ccc(Cl)cc4)C3)sc2n1` (configuration not stated): -10.3% (inactive); `Cc1cccc(N2C(=O)C3C(c4ccccc4)OC4(C(=O)c5ccccc5C4=O)C3C2=O)c1` (configuration not stated): -11.8% (inactive). Take `COc1cccc(Nc2nc(N)c([N+](=O)[O-])c(NCc3ccco3)n2)c1`: the inhibition was 45.8% (inactive). In the case of `O=C(/C=C/c1ccc(Cl)cc1)Nc1ccc(Br)cn1`, the inhibition was 34.5% (inactive).

Regarding `COc1ccccc1Nc1cc(C(=O)NCCCN(C)C2CCCCC2)c2ccccc2n1`, the inhibition is -10.8% (inactive). As to `Cc1ccc(C)c(-n2nnnc2SCC(=O)c2c(N)n(C)c(=O)n(C)c2=O)c1`, the inhibition was -10.4% (inactive). For `CCCCn1c(SCC(=O)N2CCOCC2)nc2c1c(=O)n(C)c(=O)n2C`, the inhibition is -5.05% (inactive). With `O=C(Cc1c(O)c2ccccc2[nH]c1=O)NCc1ccccc1` the figure was -13.9% (inactive); with `O=C(c1n[nH]c2c1CCC2)N1CCCC(Nc2cccc(F)c2)C1` (configuration not stated), -2% (inactive); with `CCn1nnnc1SCC(=O)c1ccc(C)cc1C`, 77.4% (active). For the compound `O=C(Oc1ccc2c(c1)CCC2)N1CCOCC1`, the inhibition is 97.3% (active).

In the case of `Cc1cccc(-c2nc3ccc(C(=O)NCCN4CCN(C)CC4)cc3nc2-c2cccc(C)c2)c1`, the inhibition is -22.4% (inactive). Next, `CCCCN(CC)C(=O)C1CCCN(S(=O)(=O)c2cccc3nsnc23)C1` (configuration not stated): -4.85% (inactive); `Cc1nn(-c2ccccc2)c(C)c1NC(=O)CCl`: 16.7% (inactive). Next, `O=C(CSCc1ccc(Cl)cc1)N1CCCCC1`: 91.4% (active).

Take `O=C(Nc1ccc(C(=O)O)cc1)/C(=C\c1ccccc1)NC(=O)c1ccc(Br)cc1`: the inhibition is -9.04% (inactive). Next, `Cc1ccccc1OCC(=O)N(Cc1cccc(F)c1)C1CCS(=O)(=O)C1` (configuration not stated): 10.7% (inactive).

Regarding `O=C(NC1=NCCS1)[C@H](Cc1ccccc1)N1C(=O)c2ccccc2C1=O`, the inhibition is -5.83% (inactive). As for `CN(C)/C=C(/C(=O)c1ccc(Cl)cc1)S(=O)(=O)c1ccccc1`, the inhibition is 64.1% (active). With `COc1ccc(C(=O)NC2CC(C)(C)Cc3c2cnn3-c2ccccc2C)o1` (configuration not stated) the figure was -10.5% (inactive); with `CC(C)OCCCNC(=O)CN1C(=O)/C(=C/c2ccccc2F)Oc2ccccc21`, -4.44% (inactive); with `Cc1cccc(N(C(=O)Cc2cccs2)C(C(=O)NCc2ccco2)c2ccncc2)c1` (configuration not stated), 2.84% (inactive). With `C=CCn1c(SCc2ccccc2)nc2c1c(=O)[nH]c(=O)n2C` the figure was -10.2% (inactive); with `C=C1/C(=C\C=C2\CCCC3(C)C2CCC3C(C)/C=C/C(O)C2CC2)CC(O)CC1O` (configuration not stated), -5.18% (inactive). Next, `COc1cc(CN2CCCN(C)CC2)c([N+](=O)[O-])cc1OC`: -4.36% (inactive); `N/C(=N\OC(=O)c1ccc([N+](=O)[O-])cc1)c1ccccn1`: 71% (active); `COc1ccc(C2CC(c3cccs3)=NN2c2nc(C)c(C(C)=O)s2)cc1OC` (configuration not stated): 15.6% (inactive).

With `O=C(Cn1cnc2c(cnn2-c2ccccc2)c1=O)NCc1ccccc1`, the inhibition was 31.9% (inactive).

As to `CC(C)(C)NC(=O)CSC(=Nc1ccccc1F)NC#N`, the inhibition was 33.9% (active). Next, `O=C(N=C1SC2CS(=O)(=O)CC2N1c1cc(Cl)ccc1Cl)C1CC1` (configuration not stated): -4.57% (inactive); `Cc1cc(C)c2nc(N(CCN(C)C)C(=O)/C=C/c3cccs3)sc2c1`: 2.24% (inactive); `COc1ccc2cc(C(=O)NCC3CCCO3)[nH]c2c1` (configuration not stated): 81.7% (active). Next, `COC(=O)c1cc(NC(=O)C2C3C=CC(C3)C2C(=O)O)cc(C(=O)OC)c1` (configuration not stated): -19% (inactive). Next, `O=c1c2c(-c3ccccc3)ccnc2[nH]n1-c1ccccc1`: 38.7% (inactive); `COc1ccc(C(=O)O)cc1S(=O)(=O)NCc1cccnc1`: 2.47% (inactive). As to `O=C1CN(Cc2ccccc2)S(=O)(=O)c2ccccc21`, the inhibition was -2.75% (inactive). With `COc1ccccc1CNC(=O)[C@@H]1CCCN1C(=O)[C@@H]1Cc2ccccc2CN1C(=O)OC(C)(C)C` the figure was -9.37% (inactive); with `O=C(Nc1cccc(Cl)c1)C1CCCN(c2cnccn2)C1` (configuration not stated), -10.4% (inactive); with `COc1ccc(S(=O)(=O)N2CCN(C(=O)N(C)C)C2C)cc1` (configuration not stated), -15.4% (inactive).

As for `O=C(Nc1ccc(NC(=O)c2cccs2)cn1)c1ccco1`, the inhibition was 27.3% (inactive). Next, `CCc1c(C)nc(SCC(=O)NC2CCCC2)[nH]c1=O`: -6.89% (inactive); `C=CCNC(=O)/C=C/c1ccc(C(C)C)cc1`: 96.1% (active); `Cc1ccc(CNC(=O)C2CCN(S(=O)(=O)c3ccc4nc5c(c(C(=O)O)c4c3)CC(C)CC5)CC2)cc1` (configuration not stated): 19.6% (inactive). Consider `CC(=O)c1sc(NC(=O)c2ccc(C)cc2)nc1C`, for which the inhibition is 107% (active). Next, `COc1ccc(NC(=O)CN2C(=O)CSc3ccc(S(=O)(=O)N4CCC(C)CC4)cc32)cc1`: 1.63% (inactive); `CCCCc1ccc(NC(=S)NCCCN2CCOCC2)cc1`: -8.23% (inactive); `C=CCn1c(SCC(=O)NCCCO)nc2sc3c(c2c1=O)CCC3`: 8.99% (inactive). With `CCc1ccc2[nH]c(=O)c(Cc3ccccc3)c(O)c2c1` the figure was -8.55% (inactive); with `COc1ccc(C2=NN(c3ccccc3)C(c3cccs3)C2)cc1` (configuration not stated), 3.11% (inactive); with `O=C(CNC(=O)c1ccccc1F)c1ccc(Br)cc1`, 79.7% (active).

As for `CN(C)S(=O)(=O)c1cccc(C(=O)OCC(=O)N2CCCC2=O)c1`, the inhibition is -2.45% (inactive).

Regarding `COc1ccc(/C=C/C(=O)c2cc(Br)ccc(=O)c2O)cc1`, the inhibition was 7.73% (inactive).

Take `COc1cccc(-c2cc(C(=O)N3CCN(c4ccccc4OC)CC3)no2)c1`: the inhibition was -4.9% (inactive). Next, `COc1ccc(C(CC(=O)c2ccccc2)S(=O)(=O)c2ccccc2)cc1` (configuration not stated): 26.9% (active); `O=C(CSc1ccc(-c2ccc(Br)cc2)nn1)NCC1CCCO1` (configuration not stated): 2.72% (inactive); `COc1ccc(C2CC(c3cccs3)=NN2C(=O)CCC(=O)O)cc1OC` (configuration not stated): -4.61% (inactive). Consider `CN1CCN(/N=C/c2ccc(C#N)cc2)CC1`, for which the inhibition was 81.4% (inactive). Regarding `O=C(N/C(=C\c1ccc([N+](=O)[O-])cc1)C(=O)N1CCCCC1)c1ccco1`, the inhibition was -18.7% (inactive).
